# Reference: PubChem BioAssay (EPA / NIEHS)
# Inconclusive results are not listed. Active and inactive are the calls of the source. The calls were made as follows: active = hit-call score of the fitted dose curve at least 0.9, where 1 is the maximum; inconclusive = response in the unintended direction; inactive = score below 0.9.
# Assays:
# [1] = target: human CYP2D6, CYP2D6 (gene 1565) (UniProt P10635); assay: NVS_ADME_hCYP2D6: NovaScreen (NVS) CYP450-related Enzyme Activity (ADME) Assay for human CYP2D6 (AID 2283107)
# Chain of human CYP2D6, CYP2D6 (gene 1565) (P10635 whole entry, looked up): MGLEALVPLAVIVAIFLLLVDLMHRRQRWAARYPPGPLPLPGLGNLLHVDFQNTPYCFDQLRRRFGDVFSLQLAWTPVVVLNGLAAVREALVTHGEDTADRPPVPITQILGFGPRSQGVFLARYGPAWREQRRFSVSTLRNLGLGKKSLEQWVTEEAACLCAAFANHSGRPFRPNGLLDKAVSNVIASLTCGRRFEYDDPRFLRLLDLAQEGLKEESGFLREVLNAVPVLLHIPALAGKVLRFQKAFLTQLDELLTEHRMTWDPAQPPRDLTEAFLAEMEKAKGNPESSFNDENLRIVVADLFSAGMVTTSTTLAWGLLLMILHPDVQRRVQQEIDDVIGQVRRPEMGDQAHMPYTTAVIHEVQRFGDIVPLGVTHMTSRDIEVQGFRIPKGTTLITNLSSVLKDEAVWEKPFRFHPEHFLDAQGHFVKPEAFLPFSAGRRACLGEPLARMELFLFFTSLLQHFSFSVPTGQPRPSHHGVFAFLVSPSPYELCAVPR
# In short: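 Fluorescence readout of recombinant CYP2D6 (insect-cell derived) activity after 1 h incubation with test chemical. Acetonitrile served as baseline, loss-of-signal direction. Single-concentration duplicate screening at 10 uM preceded concentration-response retesting.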
# [2] = target: human CYP2C9, CYP2C9 (gene 1559) (UniProt P11712); assay: NVS_ADME_hCYP2C9: NovaScreen (NVS) CYP450-related Enzyme Activity (ADME) Assay for human CYP2C9 (AID 2283108)
# Chain of human CYP2C9, CYP2C9 (gene 1559) (P11712 whole entry, looked up): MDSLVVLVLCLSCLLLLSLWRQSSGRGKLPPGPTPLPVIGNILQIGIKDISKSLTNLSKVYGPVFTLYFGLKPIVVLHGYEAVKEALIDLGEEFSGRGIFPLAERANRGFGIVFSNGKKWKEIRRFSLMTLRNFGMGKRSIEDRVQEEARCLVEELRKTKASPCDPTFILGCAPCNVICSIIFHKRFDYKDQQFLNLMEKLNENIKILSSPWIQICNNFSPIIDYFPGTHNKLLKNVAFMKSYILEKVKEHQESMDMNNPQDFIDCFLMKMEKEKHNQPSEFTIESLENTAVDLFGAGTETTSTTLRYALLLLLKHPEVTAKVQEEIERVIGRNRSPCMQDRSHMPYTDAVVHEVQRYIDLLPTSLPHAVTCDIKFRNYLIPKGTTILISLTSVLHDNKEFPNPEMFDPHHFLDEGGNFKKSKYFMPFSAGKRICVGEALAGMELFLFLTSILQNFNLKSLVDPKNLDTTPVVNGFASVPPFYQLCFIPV
# In short: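 Fluorescence readout of CYP2C9 activity (SF9-expressed human enzyme) at 0.75 h. The primary screen used 10 uM in duplicate, with concentration-response follow-up for actives; acetonitrile was the negative control.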
# [3] = target: Cytochrome P450 3A4 (Homo sapiens) (UniProt P08684); assay: NVS_ADME_hCYP3A4: NovaScreen (NVS) CYP450-related Enzyme Activity (ADME) Assay for human CYP3A4 (AID 2283110)
# Chain of Cytochrome P450 3A4 (Homo sapiens) (P08684 whole entry, looked up): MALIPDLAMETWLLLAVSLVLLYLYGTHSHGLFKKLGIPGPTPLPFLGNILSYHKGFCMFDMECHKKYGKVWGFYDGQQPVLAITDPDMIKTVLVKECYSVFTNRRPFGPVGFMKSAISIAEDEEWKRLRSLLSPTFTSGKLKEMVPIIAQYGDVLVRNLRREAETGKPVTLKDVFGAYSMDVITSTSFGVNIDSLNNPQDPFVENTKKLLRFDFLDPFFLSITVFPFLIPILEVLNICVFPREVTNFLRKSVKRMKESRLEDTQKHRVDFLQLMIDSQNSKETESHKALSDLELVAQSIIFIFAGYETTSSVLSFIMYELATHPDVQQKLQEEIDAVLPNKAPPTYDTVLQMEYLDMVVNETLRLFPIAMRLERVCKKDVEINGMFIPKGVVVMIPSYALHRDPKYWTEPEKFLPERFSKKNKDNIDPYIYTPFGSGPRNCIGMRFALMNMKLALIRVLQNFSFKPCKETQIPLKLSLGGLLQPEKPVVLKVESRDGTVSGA
# In short: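 Compounds screened in duplicate at 10 uM, with follow-up concentration-response for actives, against insect-cell-expressed recombinant enzyme. Activity read by fluorescence 0.33 h after dosing; loss of signal versus acetonitrile control indicates inhibition.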
# [4] = target: Cytochrome P450 2C19 (Homo sapiens) (UniProt P33261); assay: NVS_ADME_hCYP2C19: NovaScreen (NVS) CYP450-related Enzyme Activity (ADME) Assay for human CYP2C19 (AID 2283113);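 as to AC50: potency for inhibition seen as loss of fluorescent signal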
# In short: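 Compounds first screened in duplicate at 10 uM, then confirmed in concentration series. Insect-cell-expressed human CYP2C19 turned over a fluorogenic substrate, and fluorescence was read after 1 h. Inhibition taken as signal loss relative to acetonitrile.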
# [5] = target: human Elastase, ELANE (gene 1991) (UniProt P08246); assay: NVS_ENZ_hElastase: NovaScreen (NVS) Enzymatic Assay for human Elastase (AID 2283153)
# Chain of human Elastase, ELANE (gene 1991) (P08246 whole entry, looked up): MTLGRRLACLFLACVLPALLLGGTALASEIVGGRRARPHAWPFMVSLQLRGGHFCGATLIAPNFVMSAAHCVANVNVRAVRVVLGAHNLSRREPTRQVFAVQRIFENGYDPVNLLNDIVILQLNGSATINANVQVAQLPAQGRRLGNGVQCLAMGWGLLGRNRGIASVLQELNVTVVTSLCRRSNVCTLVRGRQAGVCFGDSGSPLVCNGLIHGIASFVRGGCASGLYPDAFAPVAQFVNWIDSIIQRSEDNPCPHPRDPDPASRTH
# In short: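 Concentration-response to 50 uM max, run singly for chemicals passing a threshold (e.g., 30% inhibition) in a duplicate 25 uM single-point screen. Neutrophil-derived human elastase, absorbance read-out of enzyme activity at 1.5 h; DMSO baseline.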
# [6] = target: human Esterase Plasma (ES), BCHE (gene 590) (UniProt P06276); assay: NVS_ENZ_hES: NovaScreen (NVS) Enzymatic Assay for human Esterase Plasma (ES) (AID 2283157)
# Chain of human Esterase Plasma (ES), BCHE (gene 590) (P06276 whole entry, looked up): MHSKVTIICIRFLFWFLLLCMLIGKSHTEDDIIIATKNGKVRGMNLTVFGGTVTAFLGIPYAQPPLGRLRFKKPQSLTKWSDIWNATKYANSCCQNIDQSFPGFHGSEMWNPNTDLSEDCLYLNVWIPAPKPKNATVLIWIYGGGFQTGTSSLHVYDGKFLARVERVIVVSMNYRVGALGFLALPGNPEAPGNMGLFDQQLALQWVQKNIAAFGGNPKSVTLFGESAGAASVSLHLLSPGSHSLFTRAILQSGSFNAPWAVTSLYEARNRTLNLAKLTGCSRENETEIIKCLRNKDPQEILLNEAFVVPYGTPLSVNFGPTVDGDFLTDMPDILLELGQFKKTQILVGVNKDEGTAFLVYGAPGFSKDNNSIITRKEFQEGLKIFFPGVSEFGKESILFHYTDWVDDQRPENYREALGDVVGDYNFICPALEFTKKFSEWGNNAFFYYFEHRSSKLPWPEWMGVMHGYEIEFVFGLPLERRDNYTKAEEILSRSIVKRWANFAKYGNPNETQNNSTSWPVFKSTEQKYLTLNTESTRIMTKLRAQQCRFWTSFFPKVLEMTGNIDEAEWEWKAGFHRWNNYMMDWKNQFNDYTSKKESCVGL
# In short: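 Primary single-concentration screen at 25 uM in duplicate, then concentration-response to a 50 uM top dose. Human plasma esterase activity detected colorimetrically after 0.25 h incubation, with DMSO as baseline.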
# [7] = target: human Caspase 5 (CASP5), CASP5 (gene 838) (UniProt P51878); assay: NVS_ENZ_hCASP5: NovaScreen (NVS) Enzymatic Assay for human Caspase 5 (CASP5) (AID 2283137)
# Chain of human Caspase 5 (CASP5), CASP5 (gene 838) (P51878 whole entry, looked up): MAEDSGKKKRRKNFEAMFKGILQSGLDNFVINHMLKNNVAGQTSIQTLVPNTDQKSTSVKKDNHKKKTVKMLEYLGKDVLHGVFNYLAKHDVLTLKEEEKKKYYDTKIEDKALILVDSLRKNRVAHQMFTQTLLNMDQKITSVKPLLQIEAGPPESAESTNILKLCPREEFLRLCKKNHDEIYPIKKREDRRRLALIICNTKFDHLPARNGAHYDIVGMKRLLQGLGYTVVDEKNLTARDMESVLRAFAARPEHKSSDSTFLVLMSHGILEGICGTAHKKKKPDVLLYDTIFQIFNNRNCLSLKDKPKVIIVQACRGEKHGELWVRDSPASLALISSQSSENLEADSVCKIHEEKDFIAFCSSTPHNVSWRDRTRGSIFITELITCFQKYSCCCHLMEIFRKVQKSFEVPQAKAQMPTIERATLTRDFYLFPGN
# In short: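 Loss of fluorescent signal versus DMSO scored for E. coli-derived human CASP5 cleaving a fluorescent substrate, 2 h post-dosing; compounds first tested at 25 uM in duplicate, hits rerun in concentration series with 50 uM top concentration.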
# [8] = target: human Beta-secretase (BACE), BACE1 (gene 23621) (UniProt P56817); assay: NVS_ENZ_hBACE: NovaScreen (NVS) Enzymatic Assay for human Beta-secretase (BACE) (AID 2283140);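 also: hits are inhibitors that reduce fluorescent substrate signal versus DMSO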
# Chain of human Beta-secretase (BACE), BACE1 (gene 23621) (P56817 whole entry, looked up): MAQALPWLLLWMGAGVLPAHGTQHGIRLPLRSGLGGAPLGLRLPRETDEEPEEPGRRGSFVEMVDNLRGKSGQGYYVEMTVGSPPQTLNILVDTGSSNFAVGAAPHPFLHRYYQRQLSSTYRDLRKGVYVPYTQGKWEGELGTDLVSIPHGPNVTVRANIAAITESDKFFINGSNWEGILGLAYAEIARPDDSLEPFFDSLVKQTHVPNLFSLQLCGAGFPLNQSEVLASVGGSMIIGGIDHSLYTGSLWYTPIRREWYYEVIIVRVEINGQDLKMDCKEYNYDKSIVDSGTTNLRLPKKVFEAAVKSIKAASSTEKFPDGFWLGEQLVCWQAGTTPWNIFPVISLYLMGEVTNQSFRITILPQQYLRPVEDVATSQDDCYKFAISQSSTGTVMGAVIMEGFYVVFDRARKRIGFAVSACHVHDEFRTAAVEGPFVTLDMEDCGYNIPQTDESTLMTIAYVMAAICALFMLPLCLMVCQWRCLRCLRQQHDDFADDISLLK
# In short: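 Enzyme from SF9 cells was incubated 1 hour with compound and fluorogenic substrate, activity read by fluorescence. Single-concentration duplicates at 25 uM preceded concentration-response follow-up; fitting relative to DMSO baseline.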
# [9] = target: human Caspase 4 (CASP4), CASP4 (gene 837) (UniProt P49662); assay: NVS_ENZ_hCASP4: NovaScreen (NVS) Enzymatic Assay for human Caspase 4 (CASP4) (AID 2283143)
# In short: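 Compounds were first tested in duplicate at 25 uM, and hits were titrated singly to a 50 uM maximum. Recombinant protease from E. coli was read by fluorescence 2 h post-dose, and activity loss was fitted against the DMSO baseline.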
# [10] = target: human Dual Specificity Protein Phosphatase 3 (DUSP3), DUSP3 (gene 1845) (UniProt P51452); assay: NVS_ENZ_hDUSP3: NovaScreen (NVS) Enzymatic Assay for human Dual Specificity Protein Phosphatase 3 (DUSP3) (AID 2283152);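 also: phosphatase activity of recombinant human DUSP3 on a fluorogenic substrate without cells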
# Chain of human Dual Specificity Protein Phosphatase 3 (DUSP3), DUSP3 (gene 1845) (P51452 whole entry, looked up): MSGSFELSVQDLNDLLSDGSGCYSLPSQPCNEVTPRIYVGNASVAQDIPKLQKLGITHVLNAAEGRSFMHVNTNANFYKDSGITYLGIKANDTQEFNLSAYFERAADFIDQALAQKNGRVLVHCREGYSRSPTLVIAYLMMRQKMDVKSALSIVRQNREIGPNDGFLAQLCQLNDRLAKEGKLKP
# In short: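 Cell-free fluorescence-intensity enzyme activity assay with recombinant protein and substrate; loss of signal fitted relative to DMSO baseline. Primary screen in duplicate at 25 uM, actives then run in concentration series; measured 0 h after dosing.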
# [11] = target: human CYP1A2, CYP1A2 (gene 1544) (UniProt P05177); assay: NVS_ADME_hCYP1A2: NovaScreen (NVS) CYP450-related Enzyme Activity (ADME) Assay for human CYP1A2 (AID 2283102);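 as to AC50: potency for inhibition since loss of fluorescence marks reduced CYP1A2 activity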
# Chain of human CYP1A2, CYP1A2 (gene 1544) (P05177 whole entry, looked up): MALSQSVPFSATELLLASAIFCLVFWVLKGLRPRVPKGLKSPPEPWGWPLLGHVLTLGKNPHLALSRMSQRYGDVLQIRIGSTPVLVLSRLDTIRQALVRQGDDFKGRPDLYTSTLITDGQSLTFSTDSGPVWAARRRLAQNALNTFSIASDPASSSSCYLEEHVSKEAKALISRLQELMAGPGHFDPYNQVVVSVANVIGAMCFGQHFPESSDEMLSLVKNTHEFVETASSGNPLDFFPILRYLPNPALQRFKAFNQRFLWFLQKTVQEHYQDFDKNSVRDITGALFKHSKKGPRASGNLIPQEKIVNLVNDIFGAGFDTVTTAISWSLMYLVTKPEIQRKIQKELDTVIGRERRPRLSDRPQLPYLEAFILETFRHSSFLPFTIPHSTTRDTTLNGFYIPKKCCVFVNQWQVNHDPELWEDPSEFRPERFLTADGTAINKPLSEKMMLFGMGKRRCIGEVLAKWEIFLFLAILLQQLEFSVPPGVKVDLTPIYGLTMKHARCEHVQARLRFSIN
# In short: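 Enzyme activity of insect-cell-expressed human CYP1A2 measured by fluorescence 0.5 h after compound addition, relative to acetonitrile. Compounds first tested in duplicate at 10 uM, actives followed up in concentration series.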
# [12] = target: human Colony Stimulating Factor 1 Receptor (CSF1R), CSF1R (gene 1436) (UniProt P07333); assay: NVS_ENZ_hCSF1R: NovaScreen (NVS) Enzymatic Assay for human Colony Stimulating Factor 1 Receptor (CSF1R) (AID 2283150)
# In short: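 Compounds screened in duplicate at 25 uM, then concentration-response (top 50 uM) for those passing threshold such as 30% inhibition; recombinant CSF1R activity measured 1 h post-dosing via fluorescent substrate/product mobility-shift separation, loss of signal versus DMSO.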
# [13] = target: human Ephrin type-A Receptor 1 (EphA1), EPHA1 (gene 2041) (UniProt P21709); assay: NVS_ENZ_hEphA1: NovaScreen (NVS) Enzymatic Assay for human Ephrin type-A Receptor 1 (EphA1) (AID 2283158);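 also: activity is signal loss versus DMSO meaning EphA1 kinase inhibition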
# In short: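 Fluorescent substrate conversion, resolved by mobility-shift separation, measured 1 hour post-dosing using recombinant enzyme; signal loss relative to DMSO baseline. Single-concentration duplicates at 25 uM preceded singleton concentration series topping at 50 uM.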
# [14] = target: human Casein Kinase 1-delta (CK1D), CSNK1D (gene 1453) (UniProt P48730); assay: NVS_ENZ_hCK1D: NovaScreen (NVS) Enzymatic Assay for human Casein Kinase 1-delta (CK1D) (AID 2283148)
# In short: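 Recombinant human CK1-delta, cell-free; fluorescent substrate with electrophoretic mobility-shift separation of product, read 1 h after dosing. Single 25 uM duplicate screen, then concentration-response up to 50 uM; loss of signal vs DMSO.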
# [15] = target: human Acid Phosphatase 1 (ACP1), ACP1 (gene 52) (UniProt P24666); assay: NVS_ENZ_hACP1: NovaScreen (NVS) Enzymatic Assay for human Acid Phosphatase 1 (ACP1) (AID 2283136)
# Chain of human Acid Phosphatase 1 (ACP1), ACP1 (gene 52) (P24666 whole entry, looked up): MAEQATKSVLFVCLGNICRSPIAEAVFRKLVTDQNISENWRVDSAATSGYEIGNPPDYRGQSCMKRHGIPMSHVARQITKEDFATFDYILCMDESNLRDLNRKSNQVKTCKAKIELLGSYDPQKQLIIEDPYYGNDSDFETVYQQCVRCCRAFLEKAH
# In short: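 Cell-free fluorescence read-out of phosphatase activity, substrate and product separated by mobility shift, taken 1.5 h after compound addition; protein produced in Sf9. Single 25 uM duplicate screen, followed by concentration series for actives, scored as signal loss relative to DMSO.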
# [16] = target: human Caspase 8 (CASP8), CASP8 (gene 841) (UniProt Q14790); assay: NVS_ENZ_hCASP8: NovaScreen (NVS) Enzymatic Assay for human Caspase 8 (CASP8) (AID 2283146)
# Chain of human Caspase 8 (CASP8), CASP8 (gene 841) (Q14790 whole entry, looked up): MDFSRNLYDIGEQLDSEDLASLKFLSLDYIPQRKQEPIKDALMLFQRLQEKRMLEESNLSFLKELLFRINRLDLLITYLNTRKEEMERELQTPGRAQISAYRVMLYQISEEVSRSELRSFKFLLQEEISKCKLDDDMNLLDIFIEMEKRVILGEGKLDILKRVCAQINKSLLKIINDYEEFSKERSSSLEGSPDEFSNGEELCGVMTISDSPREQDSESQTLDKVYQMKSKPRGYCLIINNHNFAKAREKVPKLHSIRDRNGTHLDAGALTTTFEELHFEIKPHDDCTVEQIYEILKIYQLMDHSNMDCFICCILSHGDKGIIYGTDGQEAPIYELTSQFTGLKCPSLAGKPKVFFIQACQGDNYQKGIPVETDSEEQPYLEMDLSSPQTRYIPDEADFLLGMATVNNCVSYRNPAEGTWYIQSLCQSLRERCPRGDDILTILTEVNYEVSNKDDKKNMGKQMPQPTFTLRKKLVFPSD
# In short: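 The primary screen tested compounds in duplicate at a single 25 uM concentration, with actives followed up in concentration series. Activity of recombinant (E. coli) protease was measured by fluorescence 1 h post-dose, as signal loss against DMSO.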
# [17] = target: Caspase-3 (Homo sapiens) (UniProt P42574); assay: NVS_ENZ_hCASP3: NovaScreen (NVS) Enzymatic Assay for human Caspase 3 (CASP3) (AID 2283139)
# Chain of Caspase-3 (Homo sapiens) (P42574 whole entry, looked up): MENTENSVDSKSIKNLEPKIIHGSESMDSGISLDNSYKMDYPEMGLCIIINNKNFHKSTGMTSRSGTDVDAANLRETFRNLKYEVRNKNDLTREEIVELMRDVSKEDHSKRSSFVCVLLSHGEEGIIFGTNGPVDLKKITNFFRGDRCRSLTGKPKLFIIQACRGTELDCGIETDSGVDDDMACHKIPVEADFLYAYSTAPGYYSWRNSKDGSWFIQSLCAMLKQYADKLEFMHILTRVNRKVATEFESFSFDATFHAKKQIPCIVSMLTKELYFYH
# In short: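 Single-concentration screening at 25 uM in duplicate, with concentration-response follow-up to a 50 uM maximum for chemicals passing the threshold. Caspase-3 (human, E. coli-expressed) activity was read as substrate fluorescence after 1 h, with loss of signal relative to DMSO.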
# [18] = target: human AKT serine/threonine Kinase 2 (AKT2), AKT2 (gene 208) (UniProt P31751); assay: NVS_ENZ_hAKT2: NovaScreen (NVS) Enzymatic Assay for human AKT serine/threonine Kinase 2 (AKT2) (AID 2283141)
# In short: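 Cell-free fluorescence/electrophoretic mobility shift readout of recombinant human AKT2 activity, 1 h after chemical dosing. Duplicate primary screen at 25 uM, then singleton concentration-response up to 50 uM; loss of signal versus DMSO baseline.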
structure (smiles),measurement,setting,value
CC(=O)NC1(c2cccc(F)c2)CCN(CC[C@@]2(c3ccc(Cl)c(Cl)c3)CN(c3ccccc3)C(=O)CO2)CC1,AC50,[1],2.77 µM (active)
same,AC50,[2],6.63 µM (active)
same,AC50,[3],1.78 µM (active)
same,AC50,[4],1.79 µM (active)
same,AC50,[5],8.58 µM (active)
same,AC50,[6],3.79 µM (active)
OCCC(F)(F)C(F)(F)C(F)(F)C(F)(F)C(F)(F)C(F)(F)F,AC50,[4],6.15 µM (active)
Cc1oc(-c2ccccc2)nc1CCOc1ccc(C[C@H](Nc2ccccc2C(=O)c2ccccc2)C(=O)O)cc1,outcome,[3],inactive
same,outcome,[4],inactive
same,AC50,[7],8.25 µM (active)
same,AC50,[8],1.17 µM (active)
same,outcome,[9],inactive
same,AC50,[10],14.9 µM (active)
same,AC50,[5],10.6 µM (active)
Cc1cc(C)c(O)c(C)c1,outcome,[4],inactive
CC1=C(/C=C/C(C)=C/C=C/C(C)=C/C(=O)O)C(C)(C)CCC1,outcome,[11],inactive
same,outcome,[1],inactive
same,outcome,[4],inactive
C#C[C@]1(O)CC[C@H]2[C@@H]3CCC4=CC(=O)CC[C@@H]4[C@H]3CC[C@@]21C,AC50,[4],3.13 µM (active)
NC(=O)N(O)[C@@H]1C=C[C@H](Oc2cccc(Oc3ccc(F)cc3)c2)C1,AC50,[1],1.16 µM (active)
same,AC50,[3],4.62 µM (active)
same,AC50,[4],0.644 µM (active)
same,outcome,[6],inactive
Cc1cc(CCN2CCN(c3nsc4ccccc34)CC2)cc2c1NC(=O)CC2(C)C,outcome,[1],inactive
same,AC50,[2],10 µM (active)
same,AC50,[4],4.35 µM (active)
same,outcome,[12],inactive
same,AC50,[6],22.2 µM (active)
CCCOc1sc(C(=O)N2CCC(c3cc(CN)ccc3F)CC2)c(C)c1Br,AC50,[11],5.25 µM (active)
same,AC50,[2],1.92 µM (active)
same,AC50,[3],14.4 µM (active)
same,AC50,[4],0.68 µM (active)
same,AC50,[8],4.17 µM (active)
same,AC50,[10],7.33 µM (active)
same,AC50,[6],8.81 µM (active)
CCCCCCCCCCCCCC[N+](C)(C)C,AC50,[1],3.64 µM (active)
same,AC50,[4],2.73 µM (active)
same,AC50,[8],4.96 µM (active)
same,outcome,[13],inactive
CCN(CC)CCNc1ccc(CNC=O)c2sc3ccc(OC)cc3c(=O)c12,AC50,[11],7.1 µM (active)
same,AC50,[14],6.5 µM (active)
same,AC50,[6],0.751 µM (active)
CC[C@H](C)[C@@H](C(=O)O)n1sc2ccccc2c1=O,AC50,[4],13.4 µM (active)
COCC(C)OCC(C)O (stereo not drawn),outcome,[15],inactive
c1ccc2cc3c(ccc4ccccc43)cc2c1,outcome,[7],inactive
same,outcome,[16],inactive
same,AC50,[5],46.9 µM (active)
CC(O)CO (stereo not drawn),outcome,[17],inactive
N#C[C@@H]1CC(F)(F)CN1C(=O)CNC1CC2CCC(C1)N2c1ncccn1 (stereo partly drawn),outcome,[18],inactive
C=C(C)C(=O)OCCC(F)(F)C(F)(F)C(F)(F)C(F)(F)C(F)(F)C(F)(F)F,AC50,[16],1.96 µM (active)
CCCCCCCCCCCCCCCS(=O)(=O)Oc1ccccc1,outcome,[5],inactive
CCCCC(CC)COC(=O)CCCCC(=O)OCc1ccccc1 (stereo not drawn),outcome,[6],inactive
OC1CCC(C2CCCCC2)CC1 (stereo not drawn),outcome,[6],inactive
